# Bioassay records (PubChem BioAssay)
# Sampled rows, rich in hits. Any-hit rate of the full collection: about 2.6%.
# NOTCH ag = NOTCH pathway agonism | NOTCH signaling luciferase reporter cells, luminescence | activation, % at 2.5 µM | 15,000 compounds, 0.4% hits | AID 434982; in the data active means activation above about 2.2%
# rat GALR2 agon = GALR2 (rat) receptor agonism. O08726. cell-based GALR2 agonist screen. activation, % at 10 µM. 16,000 compounds, 0.5% hits. AID 833; in the data active means activation above about 15%
# Target sequence (O08726 whole entry, looked up): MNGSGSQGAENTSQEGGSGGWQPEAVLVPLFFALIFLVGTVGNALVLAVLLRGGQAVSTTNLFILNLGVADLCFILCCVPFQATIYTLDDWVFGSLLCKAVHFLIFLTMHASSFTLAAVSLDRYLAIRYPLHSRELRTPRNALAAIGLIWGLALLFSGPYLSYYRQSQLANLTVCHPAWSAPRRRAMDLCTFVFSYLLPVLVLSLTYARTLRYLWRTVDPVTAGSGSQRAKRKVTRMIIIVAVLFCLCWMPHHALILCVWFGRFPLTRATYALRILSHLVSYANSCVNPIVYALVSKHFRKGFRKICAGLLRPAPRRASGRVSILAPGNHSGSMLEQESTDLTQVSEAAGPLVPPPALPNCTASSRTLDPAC
# S1P1 agonist = S1P1 (human) receptor agonism; P21453; S1P1 agonist cell-based reporter assay; activation, % at 4.5 µM; 16,000 compounds, 1.5% hits; AID 1044; in the data active means activation above about 80%
# TLR4-MyD88 inh = inhibitors of human TLR4-MyD88 binding | inhibition, % at 10 µM | AID 811 | Cell-based TLR4-MyD88 binding inhibition assay | O00206 | 16,000 compounds, 0.06% hits; in the data active means inhibition above about 45%
# An asterisk follows results filed as active; x = not tested or not shown.
SMILES,NOTCH ag,rat GALR2 agon,S1P1 agonist,TLR4-MyD88 inh
CCn1c2ccccc2c2cc(N3C(=O)C=CC3=O)ccc21,-0.8,-9.0,110.3*,19.2
CC1(C)COC(c2sccc2C(=O)N(C(=O)NC2CCCCC2)C2CCCCC2)=N1,-0.5,-4.5,-8.6,2.2
Oc1[nH]c2ccccc2c1N=Nc1nnc(-c2ccccc2)c(-c2ccccc2)n1,x,-7.5,96.2*,-2.9
CCCc1c(C(=O)Nc2ncn[nH]2)cnn1-c1ccccc1,-0.2,-1.1,13.7,-0.9
CCOC(=O)Cn1c(=O)c2ccsc2c2c(C#N)c(SC)sc21,-0.2,139.3*,-15.2,4.5
Cc1c(-c2nc(-c3ccc(C(C)(C)C)cc3)no2)n(C)oc1=O,-0.6,-2.8,95.4*,2.3
O=C(NCC(O)COCc1ccccc1)c1ccccc1 (stereo not drawn),x,29.1*,4.3,-6.6
Cc1nc(-c2n[nH]c(=S)o2)cs1,0.0,-7.2,-2.4,8.3
CCOC(=O)c1csc(-c2csc(C)n2)n1,-0.2,-5.6,-20.4,4.0
COc1cc(NC(=O)c2cc(OC)c(OC)c(OC)c2)c(OC)cc1Cl,-0.9,-5.3,-18.0,-3.8
O=C(NCc1csc2ccccc12)c1ccccc1,-0.2,-1.5,14.3,2.0
N#C/C(=C\Nc1cc(C(F)(F)F)cc(C(F)(F)F)c1)S(=O)(=O)c1ccc(Cl)cc1,x,-9.9,86.6*,-3.8
OC(CN1CCC(NC2CCCCC2O)CC1)Cn1ccc2ccccc21 (stereo not drawn),0.0,-1.8,8.2,0.6
Cn1nc(C(F)(F)F)c(-c2ccccc2)c1NC(=O)c1ccccc1,-0.3,-4.3,11.2,5.3
Nc1ccc(C(F)(F)F)cc1N,-0.2,-7.8,3.8,-2.9
O=C(N/C(=C\c1ccc(-c2ccc([N+](=O)[O-])cc2)o1)c1nc2ccccc2[nH]1)c1ccccc1,-0.7,-17.3,68.1,49.9*
O=C1CNC(=O)c2ccccc2N1,-0.5,-9.2,-14.3,3.7
O=C(Cn1nnc(-c2ccccc2C(F)(F)F)n1)NNC(=S)Nc1cc(Cl)cc(Cl)c1,x,-5.6,-15.0,-7.2
Cc1nc(C(F)(F)F)c(C(=O)O/N=C(\N)c2cccc(C(F)(F)F)c2)s1,-0.2,-7.8,99.0*,0.6
Cc1nnsc1-c1nnc(C2CCCCC2)o1,3.8*,-6.2,-1.7,-18.8
O=[N+]([O-])c1ccccc1SCc1csc2ccccc12,-0.2,-5.6,98.0*,-8.9
O=C(NCc1csc2ccccc12)Nc1ccc(Cl)c(Cl)c1,-0.4,-1.2,43.6,4.5
Cc1c(C(=O)Oc2cccc(C(F)(F)F)c2)n(C)oc1=O,-0.2,56.3*,-5.9,-3.9
Nc1c(Cl)cc(C(=O)Nc2cc(Cl)c(Cl)cc2Cl)cc1Cl,-0.1,16.6*,-23.9,-5.6
Oc1ccccc1/C=N/c1ncn[nH]1,-0.3,-6.5,6.5,6.4
SMILES,NOTCH ag,rat GALR2 agon,S1P1 agonist,TLR4-MyD88 inh
O=C(Nc1cccc(F)c1)c1cccc([N+](=O)[O-])c1,0.6,-0.2,-22.5,0.9
Nc1nc(-c2ccc3c(c2)CCC3)cc(C(F)(F)F)n1,2.2,-6.4,83.0*,-2.4
O=[N+]([O-])c1cc(C(F)(F)F)cc([N+](=O)[O-])c1O/N=C1\CSCc2ccccc21,0.2,40.0*,16.0,-1.6
O=C(CSc1n[nH]c(=O)n1-c1ccc2c(c1)OCCO2)c1csc2ccccc12,-0.2,-3.8,-6.6,-13.2
Cc1nnsc1C(=O)Nc1ccc(-n2nc(C(F)(F)F)cc2C(F)(F)F)cc1,-0.7,-10.8,98.7*,x
C#CC(CC)(CC)N=Cc1cc(Br)ccc1OCC,x,-6.1,122.7*,15.6
Cn1nc(C(C)(C)C)cc1C(=O)Nc1cccnc1,-1.4,-7.5,-16.1,-5.9
CC(C)(C)CN/C(C#N)=C(\N)C#N,-0.9,2.5,106.1*,12.7
CCSc1ncccc1C(=O)NOc1ccc([N+](=O)[O-])cc1[N+](=O)[O-],0.4,-8.0,2.4,-6.6
Cc1nn(C)c(Cl)c1S(=O)(=O)Nc1ccc(Oc2ccc(F)cc2)cc1,-1.3,-1.6,23.9,-1.2
O=C(CCn1c(=O)oc2ccccc21)NNC(=O)c1ccc(Cl)cc1,0.0,-1.0,-32.3,-10.3
O=C1CNC(=S)N1Cc1ccccc1Cl,2.5*,-6.4,0.2,-7.2
O=S(=O)(CCCCCS(=O)(=O)c1ccccc1)c1ccccc1,-0.1,-1.8,-1.2,4.7
COC(=O)CNC(=O)c1ccccc1,-0.1,-4.7,1.1,-6.8
CCCc1c(C(=O)Nc2ccc3ccccc3n2)cnn1-c1ccccc1,0.1,-5.8,96.1*,1.1
O=[N+]([O-])c1ccc(OS(=O)(=O)c2cccc3nsnc23)cc1,-1.2,47.0*,12.8,6.3
N/C(Cc1ccc(F)cc1Cl)=N\O,-0.2,-1.9,8.7,-3.3
O=[N+]([O-])c1ccc(-c2ccc(/C=N/Nc3ccccc3)o2)cc1,-0.3,-18.5,82.1*,41.1
FC(F)(F)Oc1ccc(-c2noc(-c3ccno3)n2)cc1,0.5,-6.3,90.9*,-1.4
O=S(=O)(Nc1ccc2c(c1)OCCO2)c1csc(-c2cc(C(F)(F)F)on2)c1,0.4,-5.0,82.3*,6.0
O=C1CS/C(=N/N=C/c2cn(-c3ccccc3)nc2-c2ccccc2)N1,0.1,-2.9,-19.2,3.6
CN(C)S(=O)(=O)Oc1ccc(-c2noc(C3CCC3)n2)cc1,-0.5,-6.1,17.0,0.1
COc1ccc(CCNC(=O)c2nccnc2C(=O)O)cc1OC,-0.3,-5.9,-4.5,7.6
C/C(=N\NC(=S)NC(C)(C)C)c1sc(-c2ncc(C(F)(F)F)cc2Cl)nc1C,-1.1,18.8*,-22.5,-2.3
Cc1n[nH]c(=S)n(/N=C/c2ccc(Cl)cc2)c1=O,-0.6,-8.2,8.2,-5.0
SMILES,NOTCH ag,rat GALR2 agon,S1P1 agonist,TLR4-MyD88 inh
N#Cc1nc(=O)n(-c2ccc(OC(F)(F)F)cc2)c(N)c1N=Cc1ccc(C(F)(F)F)cc1,-6.1,-8.2,105.7*,-3.5
Cc1ccc(COc2ncnc3cc(Cl)ccc23)cc1,-0.8,45.9*,-15.7,x
Cc1c(C(=O)NNc2cc(C(F)(F)F)ccc2Cl)n(C)oc1=O,0.0,-4.9,19.2,-3.6
CSc1sc(C(=O)NCC2CC2)cc1S(=O)(=O)C(C)C,-0.2,17.1*,-2.8,-0.9
CCSc1ccc2c3c(cccc13)C(=O)N(Cc1ccccc1)C2=O,-0.1,128.0*,-31.2,-20.4
Cc1cc(C)c2c(=O)[nH]sc2n1,2.8*,-8.4,0.6,1.6
CSc1nc(/C=N/c2nc(C)cc(C)n2)c(O)n1Cc1cccc(Cl)c1,-0.1,-3.6,102.7*,2.0
O=[N+]([O-])c1cnc(Sc2ccc(C(F)(F)F)cn2)s1,-1.1,-5.5,-23.8,-0.1
COc1ccc(-c2c(C#N)c(C(C)=O)[nH]c(=O)c2C#N)cc1,-0.6,-6.4,11.2,1.8
Cc1cc(C(=O)Nc2ccc(N3CCOCC3)cc2)nn1C,-0.4,-1.9,1.0,-1.8
N#C/C(=C\N1CCc2ccccc2C1)C(=O)c1cccs1,0.8,2.8,12.0,-1.1
Oc1c(Cl)cc(Cl)cc1C1Nc2cc(Cl)c(C(F)(F)F)cc2N1 (stereo not drawn),-1.1,-7.7,106.2*,-10.1
CSc1nnc(SC2=CC(=O)CC(c3ccccc3)C2)s1 (stereo not drawn),3.3*,-13.9,60.3,-6.7
COc1ccc(-c2nc(N(C)c3ccccc3)[nH]c(=O)c2C#N)cc1,3.5*,-8.3,17.8,-0.5
N#CC(CO)Cc1cc([N+](=O)[O-])ccc1N1CCOCC1 (stereo not drawn),-0.6,-8.0,2.5,-4.5
CN(CCc1ccccn1)C(=O)c1nccnc1C(=O)O,-0.3,-4.6,94.5*,13.5
